FECH inh – blocks human mitochondrial ferrochelatase activity; P22830; purified FECH, Ni-mesoporphyrin absorbance 550 nm; calls only at 10 µM (by protocol); 3.3% of 20,000 active; AID 1671448;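 active = enzyme reaction rate more than 3 SD below the solvent-only control wells on the same plate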;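 also: lower slope than DMSO wells means FECH inhibition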
Target sequence (P22830 whole entry, looked up): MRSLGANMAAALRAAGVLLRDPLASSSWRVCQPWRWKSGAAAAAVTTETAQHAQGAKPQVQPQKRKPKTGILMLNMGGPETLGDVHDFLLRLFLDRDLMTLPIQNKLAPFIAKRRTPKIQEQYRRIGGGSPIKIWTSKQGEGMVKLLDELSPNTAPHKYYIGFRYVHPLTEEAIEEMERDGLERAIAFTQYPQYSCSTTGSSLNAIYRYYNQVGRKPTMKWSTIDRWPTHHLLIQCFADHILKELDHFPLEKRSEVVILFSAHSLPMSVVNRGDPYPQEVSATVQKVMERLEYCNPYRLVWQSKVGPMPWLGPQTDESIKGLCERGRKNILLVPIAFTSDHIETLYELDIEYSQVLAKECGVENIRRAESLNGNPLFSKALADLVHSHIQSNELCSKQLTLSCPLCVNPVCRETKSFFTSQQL
Of the large screens only hits and unclear results are named; the others gave an inactive call. The entries come from a sample that favours hits as a whole.

CCC(=O)Nc1ccccc1-c1nnc(SC(CC)C(=O)Nc2ccc(Cl)cc2)[nH]c1=O (stereo not drawn)	none
O=c1c2c(nc3nc(CNc4ccc(Br)cc4)[nH]n13)CCC2	FECH inh active
CCOc1ccccc1NCc1nc2nc(C(C)C)cc(=O)n2[nH]1	none
Cc1cccc(C)c1NCc1cc(=O)n2[nH]c(NCc3ccccc3)nc2n1	none
CCS(=O)(=O)Nc1cnc(N(Cc2ccccc2)Cc2ccccc2)c(C(=O)O)c1	none
O=C(NCCN1CCc2ccccc2C1)C1CCN(c2ncnc3c2nc2n3CCCCC2)CC1	none
COc1ccccc1CNC(=O)CN(C)Cc1c(C)nn(C)c1C	none
CCc1ccccc1OCC(=O)Nc1ccccc1SCc1cc(=O)n2c(ncn2C(C)C)n1	none
CCOc1ccc(CNC(=O)c2nc3ccccc3n(C)c2=O)cc1OC	none
CC(C)c1nccc(C(=O)N(C)Cc2ccc3ccccc3n2)n1	none
Cc1ccc(Cl)cc1NCc1cc(=O)n2[nH]c(-c3ccc(C(C)(C)C)cc3)nc2n1	FECH inh active
Cc1cccc(S(=O)(=O)NCc2nc3cccnc3n2Cc2ccccc2)c1	none
O=C(NCCc1nc2cccnc2n1C1CCCCC1)Nc1ccc(F)cc1F	none
C(=C\c1ccc2ocnc2c1)/c1ccccc1	none
CSc1nc(NCC(C)C)c(C#N)c(-c2ccc(C)cc2)n1	none
Cc1ccc(C)c(CN2CCCN(CC(=O)Nc3ccc(C)c(F)c3)S2(=O)=O)c1	none
Cc1ccc(-c2nc(C)cc(OCC(=O)Nc3cc(C)ccc3C)n2)cc1	none
CCc1cc(Sc2ccc(NC(=O)Nc3cc(Cl)ccc3C)cc2)n2nc(C)nc2n1	none
CC(C)Nc1ncc(C(=O)NCc2cccnc2N2CCN(C)CC2)cn1	none
COCc1nc2cccnc2n1C1CCN(S(=O)(=O)c2ccc(Cl)cc2)CC1	none
CCCn1cnc2nc(CSc3ccccc3NC(=O)c3ccc(Cl)cc3)cc(=O)n21	FECH inh active
CCOc1ccccc1NCc1cc(=O)n2[nH]c(-c3ccc(C(C)(C)C)cc3)nc2n1	none
Cc1ccc(NCc2cc(=O)n3[nH]c(-c4ccc(C(C)(C)C)cc4)nc3n2)cc1C	none
COCc1nc2cccnc2n1C1CCN(S(=O)(=O)c2ccc(NC(C)=O)cc2)CC1	FECH inh active
CC[C@H]1CN(C(=O)c2cnc(N3CCN(C)CC3)nc2C)CC[C@@]1(C)O	none
CCc1nccn1CC(=O)N[C@H]1C[C@@H](C(=O)OC)N(C)C1	none
Cc1ccc(NC(C)(C)C(=O)NC[C@@H]2CCNC[C@H]2O)cc1	none
CCc1cc(Sc2ccc(NC(=O)c3ccc(OC)cc3)cc2)n2ncnc2n1	none
CNC(=O)c1ccc(Cn2c(=O)c3cc(OC)c(OC)cc3n(CC(=O)NC3CCCC3)c2=O)cc1	FECH inh active
Cc1ccc(Cn2c(CNC(=O)c3cccnc3)nc3cccnc32)cc1	FECH inh active
CCCc1cc(=O)n2[nH]c(CNc3c(C)cccc3C)nc2n1	none
Cc1ccc(Cl)cc1NCc1nc2nc3c(c(=O)n2[nH]1)CCC3	FECH inh active
Cc1ccc(-c2cc(C(=O)Nc3ccc(S(N)(=O)=O)cc3)no2)cc1C	FECH inh active
COc1ccc(CNc2nc3nc(CNc4ccc(Cl)cc4)cc(=O)n3[nH]2)cc1	none
CCCc1nc(CN(CC)C(=O)C2(c3ccc(Cl)cc3)CC2)no1	none
CC(C)c1nc(CCN(C)C(=O)c2ccc(Cl)cn2)no1	none
Cc1cc(N2CCCC2)nc(Nc2ccc(NC(=O)Cc3ccccc3)cc2)n1	none
COCCn1c(CNS(=O)(=O)c2ccc(C(C)(C)C)cc2)nc2cccnc21	none
Nc1ccc(S(=O)(=O)N2CCN(c3ccc(F)cc3)CC2)cc1S(N)(=O)=O	FECH inh active
COc1ccccc1-c1nc(Cn2c(=O)c3cnc(-c4ccc(C)cc4)nc3n(C)c2=O)c(C)o1	FECH inh active
Cc1cc(Nc2ccc(OC(=O)c3ccc(C)c(C)c3)cc2)n2nc(-c3cccnc3)nc2n1	none
CCCc1cc(=O)n2[nH]c(CNc3ccc(Cl)cc3)nc2n1	FECH inh active
O=C(NCC1=CCCN(Cc2cc(F)ccc2Cl)C1)c1ccco1	none
Cc1ccc(C(=O)Nc2nc3n(n2)C(c2ccccc2Cl)C=C(c2ccc(C)cc2)N3)cc1 (stereo not drawn)	none
COc1ccc(-c2ncc3c(=O)n(Cc4cccc(OC)c4)c(=O)n(C)c3n2)cc1	none
CCOc1ccc(NC(=O)CN2CCCN(Cc3cc(C)ccc3C)S2(=O)=O)cc1	FECH inh active
CCOC(=O)CCC(=O)Nc1cc(C)nn1-c1ncnc2c1cnn2-c1ccc(C)cc1C	none
Cc1sc2ncnc(Nc3ccc(F)cc3F)c2c1S(=O)(=O)N1CCCCC1	none
Cc1ccc(NC(=O)CN2CCCN(Cc3ccc(Cl)cc3)S2(=O)=O)cc1	none
FC(F)(F)c1cccc(-c2ccn[nH]2)n1	none
Cc1ccc(C2=CC(c3ccccc3Cl)n3nc(NC(=O)c4ccccc4)nc3N2)cc1 (stereo not drawn)	none
CCN1C(SCC(=O)Nc2ccccc2F)=NS(=O)(=O)c2ccccc21	FECH inh active
CCc1ccc(S(=O)(=O)N2CCN(c3cc(-c4ccc(C)cc4)ncn3)CC2)cc1	none
O=C(NC1CCCCC1)c1nc[nH]c1C(=O)NC1CCCCNC1=O (stereo not drawn)	none
CCc1c(C)nc2ncnn2c1Sc1ccc(NC(=O)Nc2ccccc2)cc1	none
O=C(NC1CC1)c1nc[nH]c1C(=O)NC1CCCCNC1=O (stereo not drawn)	FECH inh active
O=C(NCc1ccccc1-n1cncn1)c1ncc[nH]1	none
COc1ccc(C)cc1NS(=O)(=O)c1cc(N2C(=O)CCS2(=O)=O)ccc1C	none
Cc1cc(NC(=O)COc2ccc(C(C)C)cc2)n(-c2ncnc3c2cnn3-c2ccc(F)cc2)n1	none
CSc1nnc(CC2CCN(C/C=C/c3ccco3)CC2)n1C	none
CCc1nc(-c2nccn2C2CCN(Cc3ccccc3)CC2)c(C)[nH]1	none
Cc1nc2nc(C)c(NC(=O)Nc3cc(Cl)ccc3C)c(=O)n2[nH]1	none
C=CCN(c1nc2nc(C)c(Cl)c(C)n2n1)S(=O)(=O)c1ccccc1	none
Cc1ccccc1NCc1nc2nc3c(c(=O)n2[nH]1)CCC3	FECH inh active
CSc1nc(Nc2ccc(N3CCC(C)CC3)cc2)c(C#N)c(-c2ccc(C)cc2)n1	none
COc1ccc(C2C=C(c3ccccc3)Nc3nc(NC(=O)c4ccccc4)nn32)cc1 (stereo not drawn)	none
CCc1ccc(C2=C(C)C(=O)N(CC(=O)NCc3cccs3)S2(=O)=O)cc1	none
Cc1nc2cccnc2n1C1CCN(S(=O)(=O)c2ccc(F)cc2)CC1	none
CCN(CC)C1CCN(C(=O)CCC(=O)NC2CCCCCCC2)C1 (stereo not drawn)	FECH inh active
Cc1ccc(NC(=O)CN2CCCC(OCc3ccccn3)C2)cc1C (stereo not drawn)	FECH inh active
CCOc1ccc(Cn2c(CNS(=O)(=O)c3ccc(F)c(Cl)c3)nc3cccnc32)cc1	none
CC(C)n1cnc2nc(CSc3ccccc3NC(=O)COc3ccc(F)cc3)cc(=O)n21	none
CCOc1ccccc1NCc1nc2nc3c(c(=O)n2[nH]1)CCC3	none
Cc1ccc(NC(=O)CN2CCN(Cc3ccc(F)cc3Cl)S2(=O)=O)cc1C	none
O=C1CCS(=O)(=O)N1c1ccc(S(=O)(=O)NC2CCS(=O)(=O)C2)cc1 (stereo not drawn)	none
COc1cccc(NC(=O)CN2CCCN(Cc3cccc(F)c3)S2(=O)=O)c1	none
CCCc1c(C)nc2ncnn2c1Sc1ccc(NS(=O)(=O)c2ccc(Cl)s2)cc1	none
Cc1nccn1-c1ccccc1CNC(C)Cn1ccnc1 (stereo not drawn)	none
CC(=O)Nc1ccccc1SCC(=O)N1CCn2cccc2C1C (stereo not drawn)	FECH inh active
